Screens: PubChem, several laboratories
Most compounds without a hit are left out; they make up all but 9.6% or so of the library.
Autophagy HCS: autophagy modulators in MEF cells, primary screen, imaging, high-content, MEF GFP-LC3; MEF GFP-LC3 puncta imaging; test concentration mostly 10 µM; calls only at 10 µM (by protocol); 0.98% of 190,000 active;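 active means percentage of spot-positive cells more than 3 SD above its plate mean, without a fluorescence outlier flag or 80% toxicity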
bCat KO growth: primary screen for growth suppressors in beta-catenin knockout HCT116 cells (colon tumor, human) | HCT116 beta-catenin knockout viability, CellTiter-Glo, 60 h; active compounds read low | viability, % at 10 µM | 1.5% of 140,000 active;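 active means viability at or under a set limit, the compound median less 4 SD, cut at about 6% in these data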
L major viab: Leishmania major promastigote growth inhibition, primary screen; inhibition, % at 10 µM; AID 1063, 2008; 9% of 200,000 active; Leishmania major promastigotes, resazurin fluorescence viability; in the data active means inhibition above about 50%;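 further: promastigotes grown with compound for 44 hours at 28 °C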
INS promoter inh: inhibitors of insulin promoter-driven GFP, primary screen, imaging, TRM-6 cells (human fetal islet line), eGFP reporter, cell count. 0.9% of 130,000 active. reporter expression induced with tamoxifen. AID 1273, 2008. inhibition, % at 2 µM;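 active means inhibition above the mean plus 3 SD, with well images judged a real hit on visual review, cut at about 60% in these data, passing the limit was not always enough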
PTEN del growth: growth suppression of PTEN-null HCT116, primary screen, cell-based, CellTiter-Glo | HCT116 PTEN-null viability, 60 h; active compounds read low | viability, % at 10 µM | 1.2% of 140,000 active;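 active means viability at or below a set limit, 4 SD under the median of all tested compounds, cut at about 3.7% in these data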;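 further: PTEN knockout HCT116 line with beta catenin targeted HCT116 as companion control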
Insulin prom up: insulin promoter activators in MIN6 cells, imaging, high-content screening, mouse beta cells. MIN6 insulin promoter-GFP reporter; active compounds read high. z-score at 5 µM. 0.3% of 190,000 active;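 active means z-score above 3 at 5 µM with at least 500 cells counted in the well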
A number is an active result; n = inactive; x = no result shown; + = active, no number.

SMILES	Autophagy HCS	bCat KO growth	L major viab	INS promoter inh	PTEN del growth	Insulin prom up
COc1cccc(C(C(=O)NC2CCCCC2)N(CC2CCCO2)C(=O)CNC(=O)c2ccco2)c1 (centres undefined)	n	n	n	n	n	x
Cc1ncoc1C(=O)Nc1ccc(Oc2ccccc2)cc1	n	n	n	n	n	n
CCN(CC)S(=O)(=O)c1ccc(/C=C/C(=O)O)cc1	n	x	n	x	x	n
Cc1cc(C(=O)COC(=O)CC2Sc3ccccc3NC2=O)c(C)n1-c1cccc(C(F)(F)F)c1 (centres undefined)	n	n	97	n	n	n
O=C(Nc1ccc(NC(=O)C23CC4CC(CC(C4)C2)C3)cn1)c1ccco1	n	n	n	x	n	x
O=C(Nc1nc2ccc(F)cc2s1)C1CCN(S(=O)(=O)c2cc([N+](=O)[O-])ccc2Cl)CC1	n	n	98.8	n	n	n
Cc1ccc(OCc2nnc(NC(=O)Cc3cccs3)s2)cc1	n	n	n	n	n	n
Cc1ccc(-c2ccc(/C=C/C(=O)c3ccccc3)o2)cc1	n	n	89	n	n	n
C=CCc1cc(C=O)cc(OCC)c1OCc1ccc(Cl)cc1	n	n	86	n	n	n
CCOC(=O)C1CCN(C(=O)C2CCN(c3nc4ccc(OC)cc4s3)CC2)CC1	n	n	n	x	n	n
C/C=C/c1ccc(OCC(=O)Nc2ccc(C(N)=O)cc2)c(OC)c1	n	x	n	n	x	n
COC(=O)NCC(c1cccnc1)N1CCN(c2ccccc2OC)CC1 (centres undefined)	n	n	69.8	n	n	n
CCN(CC)C(=O)CCCc1c[nH]c2ccccc12	n	x	n	x	x	n
CSc1nc(-c2ccc(C)cc2)[nH]c1S(=O)(=O)c1ccccc1	n	n	55.7	n	n	n
Cn1nc(C(F)(F)F)c(C#N)c1N1CCN(c2ccccc2F)CC1	n	n	n	x	n	n
Cc1[nH]c2ccccc2c1CCN(Cc1cccnc1)C(=S)Nc1cccc(F)c1	n	x	100	n	x	n
O=C(Nc1ccc(Cl)cc1)C1CC=CCC1C(=O)OCC(F)(F)C(F)F (centres undefined)	n	n	n	n	n	n
CC1=C(C)CC(C(=O)Nc2cccc([N+](=O)[O-])c2)C(C(=O)O)C1 (centres undefined)	n	n	67	n	n	n
COc1cc(S(=O)(=O)N2CCCC2)c(C)cc1C	n	x	n	n	x	n
CCc1cccc(OCCCN2C(=O)NC(C)(C)C2=O)c1	n	n	n	x	n	n
COc1ccc(C2C3=C(CC(C)(C)CC3=O)Oc3ncn(Cc4ccccc4)c(=N)c32)cc1 (centres undefined)	n	n	63	n	n	n
Cc1ccc(S(=O)(=O)N2CCN(C(C)C(=O)Nc3ccccc3-c3ccccc3)CC2)cc1 (centres undefined)	n	n	94	n	n	n
CCc1ccc2[nH]c(=O)c(CN(Cc3nnnn3C3CCCC3)C3CCCCC3)cc2c1	n	1.8	n	n	1.6	n
Cc1nc(C)c(C(=O)Nc2ccc(Oc3ccccc3)cc2)o1	n	n	76.2	n	n	n
O=C(Nc1nnc(COc2ccc(Cl)cc2)s1)c1ccc([N+](=O)[O-])cc1	n	n	n	n	n	x
SMILES	Autophagy HCS	bCat KO growth	L major viab	INS promoter inh	PTEN del growth	Insulin prom up
c1ccc(-c2n[nH]c(-c3ccccc3)c2-c2nc3ccccc3[nH]2)cc1	n	n	92	n	n	n
COC(=O)c1ccc(CSc2nc3ccccc3c(=O)n2-c2ccccc2)o1	n	n	n	n	n	x
Cc1cccc(N(CC(N)=O)C2SC(=O)N(c3ccccc3)C2=O)c1 (centres undefined)	n	n	n	n	n	n
c1ccc(COc2ccc(CN3CCN(c4ccccn4)CC3)cc2)cc1	n	n	95.2	n	n	n
C/C(=N/NC(=O)c1cccs1)c1ccc(NC(=O)COc2ccc(Cl)cc2Cl)cc1	+	4.3	n	x	2.0	n
COc1ccc(Cc2n[nH]c(=S)n2Cc2ccccc2)cc1Cl	n	x	97.4	n	x	n
CSCC[C@H](NC(=O)C(C)(C)Oc1ccc(Cl)cc1)c1nc2ccccc2[nH]1	n	n	n	n	n	n
Oc1ccc(N2CCN(C(c3cccs3)c3nnnn3CCc3ccccc3)CC2)cc1 (centres undefined)	n	n	100	n	n	n
COc1ccc(C(=O)NC(=S)Nc2ccc(N3CCOCC3)c(Cl)c2)cc1[N+](=O)[O-]	n	n	100	n	n	n
COc1ccc(C(CC(=O)c2ccc(C)cc2)Nc2ccc([N+](=O)[O-])cc2)cc1 (centres undefined)	n	n	96	n	n	n
CC1CCCN(c2nc3ccsc3c(=O)s2)C1 (centres undefined)	n	n	n	x	n	n
